Experimental data as given in PubChem BioAssay (NCI).
Several values for one entry are separate records, joined by “and”; a condition that tells them apart may be missing. Equal values may be shown once. This is part of a sample that, as a whole, favours compounds with a hit. Of some 83,000 tested, about 20% had one in any assay.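 Percent growth is the endpoint: 0 to 100 indicates growth inhibition (40 means 60% inhibition), 0 means no net growth, and negative values indicate cell death.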 A number with no mark means an inactive call. Activity calls are given as the source filed them. How the source made its calls: active means growth percent below 10; inactive means the rest.

tested on: HL-60(TB) leukemia; experiment: NCI-60 one-dose screen, 48 h (100 = growth as untreated, 0 = no growth, -100 = all killed); details: 10 µM unless noted

Compound	growth
COc1ccc(-c2nnc(SCC(=O)Nc3ccc(C(=O)/C=C/c4ccccc4)cc3)o2)cc1OC	90%
COc1ccc2c(O)c(/C=C3\N=Nc4ncccc43)oc2c1C[C@H]1CCNC[C@H]1F	-45.4% (active)
Fc1ccc2c(c1)c(-c1nc(-c3c[nH]c4ncccc34)cs1)cn2CCCN1CCCCC1	24.2%
O=C(Cc1ccccc1)c1ccc(Cl)cc1	111%
CCN1CCN(Cc2ccc(NC(=O)c3cccc(C#Cc4cccc5[nH]nc(N)c45)c3)cc2C(F)(F)F)CC1	-54.1% (active)
CCNc1cc(-c2cccc(OC(F)(F)F)c2)nc2ccc(N3CCCC3)cc12	-47.1% (active)
Nc1c(C(=O)Nc2ccccn2)sc2nc3c(cc12)CCCCCC3	-22.2% (active)
CCN(CC)c1cc(C)c2cc(NC(=O)c3cccc(OC)c3)ccc2n1	84.7%
N#CCCN(CCO)c1ccccc1	89.9%
C[C@]12CC[C@@H]3c4ccc(O)cc4C[C@@H](O)[C@H]3[C@@H]1CC[C@@H]2O	101%
Cc1c(O)c(N=Nc2ccc(C(=O)O)c(O)c2)c2ccccc2c1O	77.4%
Clc1ccc(-c2nnc(COc3ccc(C4=NNC(c5ccco5)C4)cc3)o2)cc1 (centres undefined)	79.6%
O=C(Nc1cccc(-n2cc(-c3ccncc3)c(-c3ccc(Cl)c(O)c3)n2)c1)Nc1cccc(C(F)(F)F)c1	12.5%
C=C(C)[C@@H]1CC[C@]2(C=O)CC[C@]3(C)[C@H](CC[C@@H]4[C@@]5(C)CCCNC(C)(C)[C@@H]5CC[C@]43C)[C@@H]12	7.59% (active)
Cc1nc(Nc2ncc(C(=O)Nc3c(C)cccc3Cl)s2)cc(N2CCN(CCO)CC2)n1	107% and 35.7%
Cc1ccc(-c2noc(CC(=O)c3ccc([N+](=O)[O-])cc3)n2)cc1	65.2%
COc1cc(-c2cncn2-c2ccc(-c3nc4ccc(F)cc4s3)cc2)ccc1F	53.1%
CC(=O)c1c(-c2ccc(OC(F)(F)F)cc2)nc2ccccn12	115%
CCCCCCCCCCCCCCCCCCNC(=S)N/N=C/c1ccc(OC)c(OC)c1	73.6%
NN1C(=O)CSC1=S	126%

Compound	growth
O=C(COc1ccc(/C=C2\Oc3ccccc3C2=O)cc1)Nc1nc2c(s1)CCCC2	-72.2% (active)
CN(C=O)c1ccccc1	101%
Cc1[nH]c2ccc(F)cc2c1CCNC(=O)C1CCN(C(=O)c2ccccc2)C1 (centres undefined)	107% [25 µM]
O=C(NN1C(=O)CSC1c1ccc(Cl)cc1)c1[nH]c2ccc(F)cc2c1-c1ccccc1 (centres undefined)	35.5%
CCCCCCC(O)(c1ccc(F)cc1)C(CN1CCOCC1)c1ccccc1 (centres undefined)	30.8%
CC(C)=NNc1ccc([N+](=O)[O-])cc1[N+](=O)[O-]	57.5%
CCOC(=O)c1c2c(n3ccc(C)cc13)C(=O)c1ccccc1C2=O	76.1%
CC(=O)NCC(=O)c1ccc([N+](=O)[O-])cc1	103%
Cc1ccc(C(=O)Nc2ccc(Cl)cc2C(=O)NCc2ccccc2)cc1	51.9%
CN(CCn1sc(=O)n(Cc2ccccc2)c1=O)Cc1ccc2c(Cl)cc(Cl)c(O)c2n1	40.7%
Cn1cnc2c(N3CCN(C(=O)OCc4ccc5c(Cl)cc(Cl)c(O)c5n4)CC3)nc(Cl)nc21	66%
CCC(/C=C\C(C)=O)CC	104%
N#C/C(=C\c1ccc([N+](=O)[O-])s1)c1nc2cc(Cl)ccc2s1	44.8%
CCCCCCCCCCCC(=O)NCCCN(C)C	83.7%
CC(C)c1ccc(COCc2cc(CN3CCCC3)c(O)c3ncccc23)cc1	-20.3% (active)
Cn1cc(-c2nonc2-c2c[nH]c3ccc(Br)cc23)c2cc(Br)ccc21	54%
C/C(=N\O)c1ccc(NC(=O)CSc2nnc(-c3ccccc3)n2-c2ccccc2)cc1	90.4%
CCCCCCN1C(=O)CN=C1Nc1ccc2cc3ccc(NC4=NCC(=O)N4CCCCCC)cc3nc2c1	50.1%
COc1cc2cc(Oc3ccc(NC(=O)Nc4ccc(Cl)c(Cl)c4)cc3)c(C)nc2cc1OC	9.64% (active)
